A short description of assay [1]: inhibitors of TNFa-induced NFkB p65 translocation, primary screen, imaging, HUVEC, MLSMR starter and 10KST1 sets (AID 438;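 active means inhibition above 20% together with a positive visual image hit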;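 further: compound added about 3h40 before a 20 min TNFalpha stimulation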;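 on inhibition: signal is the nuclear over cytoplasmic p65 intensity ratio per well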). To be noted: HUVEC TNFa-induced p65 nuclear translocation; cell count: measured here: nuclei count (cytotoxicity indicator), at 2.08 µM; inhibition: at 2 µM, stronger effect = higher value, 0% TNFa-plus-vehicle, 100% no-TNFa wells.
Assay [2] can be described thus: inhibitors of mutant huntingtin aggregation, primary screen, imaging, exon1htt(103Q)mCFP cells, high-content imaging (AID 483;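 active means visual image review flags a hit and inhibition of aggregation exceeds 20%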;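 further: compound exposure lasted 3 days before fixation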;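 on nuclei count: percent of the per-plate median nuclei count of sample wells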). To be noted: exon1htt(103Q)mCFP cell line, aggregate imaging, at 2 µM; inhibition of aggregation: stronger effect = higher value; nuclei count: measured here: cell count, toxicity.
Assay [3] in a line: inhibitors of E-selectin induction by TNFa, primary screen, imaging, HUVEC, immunofluorescence, MLSMR starter and 10KST1 sets (AID 487;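 active means visually confirmed hit in the image check and inhibition above 20%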;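 on inhibition: signal is fraction of cell area covered by stained E-selectin grains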;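 on nuclei count: 100% = median nuclei count of all wells on the same plate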). To be noted: HUVEC TNFalpha-induced E-selectin immunofluorescence imaging, at 2 µM; inhibition: stronger effect = higher value; nuclei count: measured here: cell number, toxicity.
The target in assay [4] is Voltage-gated potassium channel subunit beta-2 (Rattus norvegicus) (UniProt P62483). Description: KvBeta enzyme negative modulators, primary screen, biochemical, NADPH fluorescence (AID 622;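 active means fluorescence slope higher than the sample average by over 3 SD, cut at about -0.22 in these data, passing the limit was not always enough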;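 further: slope of raw intensity against log time taken from 70 to 1610 s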). To be noted: recombinant KvBeta, 4-cyanobenzaldehyde reduction, at 10 µM, stronger effect = higher value.
The target is the same in assay [5]. Description: KvBeta positive modulators, primary screen, biochemical, NADPH fluorescence (AID 623;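 active means NADPH fluorescence slope more negative than the mean of all samples by about 3 SD, 99.7% confidence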;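 further: fluorescence intensity change per second fitted from 20 to 320 s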). To be noted: Recombinant KvBeta, NADPH fluorescence decrease slope, 10 min; at 10 µM; stronger effect = lower value.
For assay [6], the target named is Alpha-2C adrenergic receptor (Homo sapiens) (UniProt P18825). The experiment in a line: modulators of alpha2C/GIRK thallium flux, primary screen, cell-based, HEK293 alpha2C/GIRK1/2 (AID 624;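 active means fluorescence slope after compound addition differing from the mean of all screened samples at 99.7% confidence, in either direction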;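 further: slope of fluorescence ratio to pre-addition baseline per second over 15 to 24 s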). To be noted: thallium flux BTC fluorescence, at 10 µM, actives lie on both sides.
A short description of assay [7]: inhibitors of Sendai virus-induced IRF3 signaling, primary screen, TLR/RLR signaling modifier project, cell-based, Sendai virus stimulus, luciferase, 10K MLSCN set (AID 602276;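 active means inhibition at or above 50% at 10 µM; inactive means inhibition below 50%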;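 further: firefly luciferase from ISG56 promoter only with Renilla not read in this screen; 0% = Sendai virus plus DMSO and 100% = medium plus DMSO without virus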). To be noted: HEK293 RL24 IRF3 luciferase reporter, at 10 µM, stronger effect = higher value.
Assay [8] in a line: inhibitors of poly I:C-induced TLR3 signaling, primary screen, cell-based, poly I:C stimulus, luciferase, 10K MLSCN set (AID 602277). To be noted: HEK293-TLR3 RL24 IRF3 luciferase reporter, at 10 µM, stronger effect = higher value.

Activity calls are given as the source filed them.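 How the source made its calls, unless noted: active means inhibition of the reporter signal at or above 50%; inactive means inhibition below 50%.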

Chain of Alpha-2C adrenergic receptor (Homo sapiens) (P18825 whole entry, looked up): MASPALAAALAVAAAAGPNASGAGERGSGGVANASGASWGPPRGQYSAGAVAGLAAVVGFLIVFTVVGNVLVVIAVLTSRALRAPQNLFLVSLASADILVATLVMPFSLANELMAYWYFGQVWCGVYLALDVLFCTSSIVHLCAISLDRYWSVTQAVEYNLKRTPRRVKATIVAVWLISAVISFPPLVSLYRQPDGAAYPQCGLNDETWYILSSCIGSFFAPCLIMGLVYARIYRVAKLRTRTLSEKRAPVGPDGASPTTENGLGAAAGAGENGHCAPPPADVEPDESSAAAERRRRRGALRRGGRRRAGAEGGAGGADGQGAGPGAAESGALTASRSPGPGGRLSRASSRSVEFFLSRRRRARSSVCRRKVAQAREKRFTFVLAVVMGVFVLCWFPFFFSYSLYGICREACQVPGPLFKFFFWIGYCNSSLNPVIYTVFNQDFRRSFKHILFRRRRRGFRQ
Chain of Voltage-gated potassium channel subunit beta-2 (Rattus norvegicus) (P62483 whole entry, looked up): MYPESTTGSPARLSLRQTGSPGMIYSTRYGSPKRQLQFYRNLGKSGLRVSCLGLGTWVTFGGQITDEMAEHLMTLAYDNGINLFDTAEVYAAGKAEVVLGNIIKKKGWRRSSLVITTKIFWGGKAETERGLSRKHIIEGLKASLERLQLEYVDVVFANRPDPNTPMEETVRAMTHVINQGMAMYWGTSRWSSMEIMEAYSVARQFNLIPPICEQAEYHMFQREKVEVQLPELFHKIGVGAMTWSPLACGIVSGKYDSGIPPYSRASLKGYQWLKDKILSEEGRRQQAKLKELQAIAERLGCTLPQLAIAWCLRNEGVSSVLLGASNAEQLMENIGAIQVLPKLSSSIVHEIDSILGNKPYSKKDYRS

As for `Cc1cccc(-n2ncc3c(NCCCn4ccnc4)ncnc32)c1`, the cell count in assay [1] amounted to 604. Also, the inhibition is 1.3% (inactive) in assay [1], -29.8% (inactive) in assay [3], -63.1% (inactive) in assay [7] and -121% (inactive) in assay [8]. Further, the inhibition of aggregation in assay [2] was 30.9% (inactive). Moreover, the nuclei count in assay [2] is 99.7%; in assay [3], 119%. The fluorescence slope in assay [4] was -0.45 (inactive). Further, the NADPH fluorescence slope in assay [5] is -4.7e-05 (inactive). Also, the slope in assay [6] was 0.00546 (inactive).

With `CC(=O)c1ccc(OCC(O)CN2CC(C)OC(C)C2)cc1` (centres undefined), the cell count in assay [1] amounted to 310. Also, the inhibition in assay [1] was 8.6% (inactive); in assay [3] it was 0.4% (inactive); in assay [7] it was 9.28% (inactive); in assay [8] it was 16.8% (inactive). The inhibition of aggregation in assay [2] is 15% (inactive). Also, the nuclei count was 92.4% in assay [2] and 98.9% in assay [3]. The fluorescence slope in assay [4] is -0.613 (inactive). In addition, in assay [5], the NADPH fluorescence slope was 9.2e-06 (inactive). In addition, the slope in assay [6] was 0.00724 (inactive).

As to `CCC1CCc2c(sc3ncnc(N4CCOCC4)c23)C1` (centres undefined), the cell count in assay [1] worked out at 588. Moreover, the inhibition in assay [1] is -4.4% (inactive); in assay [3], -4% (inactive); in assay [7] it was -6.27% (inactive); in assay [8], 13.8% (inactive). The inhibition of aggregation in assay [2] is -3.1% (inactive). The values for the nuclei count in assay [2] and in assay [3] were 25.7% and 114%, respectively. Moreover, in assay [4], the fluorescence slope is -0.469 (inactive). In addition, the NADPH fluorescence slope in assay [5] is -4.6e-05 (inactive). Besides, in assay [6], the slope is 0.00589 (inactive).

`Cc1cccc(OCC(=O)N2CCN(C(=O)Cc3ccccc3)CC2)c1`: the cell count in assay [1] worked out at 264. The inhibition in assay [1] was -5.5% (inactive); in assay [3], -34.1% (inactive); in assay [7] it was 5.28% (inactive); in assay [8] it was 16.6% (inactive). For the same molecule, the inhibition of aggregation in assay [2] was 15.8% (inactive). Also, the nuclei count in assay [2] amounted to 85.9%; in assay [3], 111%. Further, in assay [4], the fluorescence slope is -0.502 (inactive). Further, in assay [5], the NADPH fluorescence slope was -4.5e-05 (inactive). Moreover, in assay [6], the slope was 0.00476 (inactive).

On to `CN(C)c1nc(SCCOC(=O)c2ccccc2)nc(N(C)C)n1`, for which the cell count in assay [1] is 775. For the same molecule, the inhibition in assay [1] was -4.7% (inactive); in assay [3], -45.1% (inactive); in assay [7], 8.47% (inactive); in assay [8] it was 11.2% (inactive). Moreover, the inhibition of aggregation in assay [2] was -21.8% (inactive). The nuclei count in assay [2] is 118%; in assay [3], 102%. In addition, in assay [4], the fluorescence slope is -0.385 (inactive). Moreover, in assay [5], the NADPH fluorescence slope is 2.1e-06 (inactive). Also, in assay [6], the slope was 0.00433 (inactive).

For `CCCC(C)c1nnc(NC(=O)C2CCCO2)s1` (centres undefined), in assay [1], the cell count came to 575. For the same molecule, the inhibition in assay [1] is 0% (inactive); in assay [3], 9.1% (inactive); in assay [7], -3.58% (inactive); in assay [8], -11.9% (inactive). The inhibition of aggregation in assay [2] was -11.3% (inactive). For the same molecule, the nuclei count in assay [2] is 97.6%; in assay [3], 103%. Also, the fluorescence slope in assay [4] is -0.524 (inactive). Moreover, in assay [5], the NADPH fluorescence slope was -4e-05 (inactive). The slope in assay [6] was 0.00609 (inactive).

On to `Cc1csc2ncc(C(=O)Nc3ccccc3Cl)c(=O)n12`, for which, in assay [1], the cell count came out at 677. Also, the inhibition in assay [1] is 5.8% (inactive); in assay [3] it was -12.3% (inactive); in assay [7], -29% (inactive); in assay [8], -83.1% (inactive). Also, the inhibition of aggregation in assay [2] is -20% (inactive). Also, the nuclei count in assay [2] is 95.1%; in assay [3], 116%. The fluorescence slope in assay [4] was -0.486 (inactive). Moreover, the NADPH fluorescence slope in assay [5] is 5.1e-06 (inactive). Also, in assay [6], the slope is 0.00716 (inactive).

For `Nc1nnc(SCc2cc3c(cc2Cl)OCO3)s1`, in assay [1], the cell count was 379. Further, the inhibition was 7.6% (inactive) in assay [1], -30.6% (inactive) in assay [3], 0.13% (inactive) in assay [7] and 9.87% (inactive) in assay [8]. The inhibition of aggregation in assay [2] is -3.1% (inactive). Also, the nuclei count in assay [2] was 110%; in assay [3], 111%. Besides, the fluorescence slope in assay [4] was -0.477 (inactive). Also, the NADPH fluorescence slope in assay [5] is -6.6e-05 (inactive). Also, the slope in assay [6] is 0.00689 (inactive).

Turning to `CCOC(=O)Cn1nnc(-c2ccc(SC)cc2)n1`, the cell count in assay [1] turned out to be 729. The inhibition in assay [1] was -6.9% (inactive); in assay [3] it was -69.2% (inactive); in assay [7], 11.7% (inactive); in assay [8] it was 16.7% (inactive). For the same molecule, the inhibition of aggregation in assay [2] was -11.1% (inactive). Also, the figures for the nuclei count in assay [2] and in assay [3] were 102% and 116%, respectively. For the same molecule, the fluorescence slope in assay [4] is -0.329 (inactive). Moreover, the NADPH fluorescence slope in assay [5] was -6.5e-05 (inactive). In assay [6], the slope is 0.00483 (inactive).

Regarding `O=C(Nc1cnn(Cc2ccc(Cl)cc2Cl)c1)c1noc2c1CCCC2`, the cell count in assay [1] stood at 510. Besides, the inhibition in assay [1] was -7.6% (inactive); in assay [3], -22.8% (inactive); in assay [7], -3.18% (inactive); in assay [8], -25.5% (inactive). Besides, the inhibition of aggregation in assay [2] was 33.3% (active). In addition, the nuclei count in assay [2] was 57.6%; in assay [3], 99.5%. Moreover, in assay [4], the fluorescence slope was -0.569 (inactive). For the same molecule, in assay [5], the NADPH fluorescence slope was -2.6e-05 (inactive). Moreover, in assay [6], the slope was 0.00522 (inactive).

Turning to `CN(C)S(=O)(=O)c1ccc2c(c1)c(=O)c(C(=O)NCCCN1CCCCCC1)cn2C`, the cell count in assay [1] came out at 707. The inhibition in assay [1] was -2.8% (inactive); in assay [3], -51.2% (inactive); in assay [7] it was 0.741% (inactive); in assay [8], 31.9% (inactive). For the same molecule, the inhibition of aggregation in assay [2] is 4.4% (inactive). For the same molecule, the nuclei count came out at 101% in assay [2] and 106% in assay [3]. Besides, the fluorescence slope in assay [4] is -0.601 (inactive). For the same molecule, in assay [5], the NADPH fluorescence slope was -3.3e-05 (inactive). Moreover, the slope in assay [6] is 0.00602 (inactive).

Regarding `Cc1cccc(Cc2c(C)nc3nc(SCC(=O)NCc4ccco4)nn3c2C)c1`, in assay [1], the cell count turned out to be 389. The inhibition is 0.3% (inactive) in assay [1], -79.7% (inactive) in assay [3], 10.8% (inactive) in assay [7] and 27.6% (inactive) in assay [8]. Besides, the inhibition of aggregation in assay [2] was 5.8% (inactive). Moreover, the nuclei count came out at 85.7% in assay [2] and 101% in assay [3]. Besides, the fluorescence slope in assay [4] was -0.463 (inactive). Also, in assay [5], the NADPH fluorescence slope is -5.1e-07 (inactive). Besides, the slope in assay [6] was 0.00687 (inactive).

On to `O=C(Nc1ccccc1N1CCOCC1)c1ccc2ccccc2n1`, for which the cell count in assay [1] was found to be 589. Also, the inhibition in assay [1] is -21.6% (inactive); in assay [3], 17.1% (inactive); in assay [7] it was -13.5% (inactive); in assay [8], -46% (inactive). The inhibition of aggregation in assay [2] was -18.1% (inactive). The results for the nuclei count in assay [2] and in assay [3] were 92.8% and 94.6%, respectively. For the same molecule, in assay [4], the fluorescence slope was -0.39 (inactive). In addition, the NADPH fluorescence slope in assay [5] is -4.7e-05 (inactive). The slope in assay [6] was 0.00386 (inactive).

As to `CCN(CC)CCN1C(=O)c2oc3ccc(F)cc3c(=O)c2C1c1ccncc1` (centres undefined), in assay [1], the cell count was determined as 598. The inhibition in assay [1] is -12.9% (inactive); in assay [3], -5.7% (inactive); in assay [7] it was 15.9% (inactive); in assay [8], 44.8% (inactive). Besides, the inhibition of aggregation in assay [2] was -2.9% (inactive). The nuclei count in assay [2] is 102%; in assay [3], 111%. Also, in assay [4], the fluorescence slope is -0.536 (inactive). For the same molecule, in assay [5], the NADPH fluorescence slope was -4.3e-05 (inactive). In addition, in assay [6], the slope is 0.00733 (inactive).

Source of the values: PubChem BioAssay.
